According to PubChem BioAssay AID1159580 (chemical genetic matrix, 2015):
Values joined by “and” are separate entries in the source; they are usually repeats but may differ in a detail not shown here. Identical values can stand only once. About 2,000 (36%) of roughly 5,500 compounds were called active. Not shown: some 18% with an inconclusive outcome. This is one part of the list. Values without a mark were called inactive. Rule as the data show it: active = normalized growth mostly below about 0.91 (no sharp cut-off); inconclusive = no clear call, values can overlap the other calls; inactive = mostly above about 0.92.

Test: chemical genetic growth profiling, strain panel (AID 1159580);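 also: tested at 20 µM; growth read once vehicle control cultures reached saturation at 30 °C; 1 = growth at the plate median or of vehicle wells; lower values mean less growth of the strain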
Settings: S. cerevisiae deletion strains, growth OD

SMILES: C[C@]12CCC3C(CC[C@]4(O)C[C@@H](O)CC[C@]34C=O)[C@@]1(O)CCC2C1=CC(=O)OC1 (stereo not given in full)
- normalized growth (locus YAL021C, strain ccr4, hits give low values): 0.92
- normalized growth (locus YAL026C, strain drs2, hits give low values): 0.983
- normalized growth (locus YAL030W, strain snc1, hits give low values): 0.975
- normalized growth (locus YBL061C, strain skt5, hits give low values): 0.979
- normalized growth (locus YBR009C, strain hhf1, hits give low values): 0.967
- normalized growth (locus YBR021W, strain FUR4, hits give low values): 1
- normalized growth (locus YBR023C, strain chs3, hits give low values): 0.98
- normalized growth (locus YBR171W, strain sec66, hits give low values): 0.986
- normalized growth (locus YBR229C, strain ROT2, hits give low values): 0.94
- normalized growth (locus YBR231C, strain swc5, hits give low values): 0.995
- normalized growth (locus YBR279W, strain paf1, hits give low values): 0.986
- normalized growth (locus YCL011C, strain gbp2, hits give low values): 0.943
- normalized growth (locus YCL016C, strain dcc1, hits give low values): 0.958
- normalized growth (locus YCL029C, strain bik1, hits give low values): 0.962
- normalized growth (locus YCL069W, strain vba3, hits give low values): 0.981
- normalized growth (locus YCR088W, strain abp1, hits give low values): 0.988
- normalized growth (locus YDL005C, strain med2, hits give low values): 0.969
- normalized growth (locus YDL035C, strain GPR1, hits give low values): 0.964
- normalized growth (locus YDL040C, strain nat1, hits give low values): 0.992
- normalized growth (locus YDL074C, strain BRE1, hits give low values): 1.01
- normalized growth (locus YDL101C, strain DUN1, hits give low values): 0.987
- normalized growth (locus YDL185W, strain tfp1, hits give low values): 0.962
- normalized growth (locus YDL192W, strain arf1, hits give low values): 0.976
- normalized growth (locus YDR001C, strain nth1, hits give low values): 0.967
- normalized growth (locus YDR069C, strain doa4, hits give low values): 0.986
- normalized growth (locus YDR101C, strain arx1, hits give low values): 0.97
- normalized growth (locus YDR137W, strain rgp1, hits give low values): 0.971
- normalized growth (locus YDR159W, strain sac3, hits give low values): 1.05
- normalized growth (locus YDR162C, strain NBP2, hits give low values): 0.975
- normalized growth (locus YDR195W, strain ref2): 1.01
- normalized growth (locus YDR297W, strain sur2, hits give low values): 0.994
- normalized growth (locus YDR318W, strain mcm21, hits give low values): 0.98
- normalized growth (locus YDR334W, strain swr1, hits give low values): 0.978
- normalized growth (locus YDR335W, strain msn5, hits give low values): 0.989
- normalized growth (locus YDR388W, hits give low values): 0.982
- normalized growth (locus YDR392W, strain spt3, hits give low values): 0.889
- normalized growth (locus YDR502C, strain sam2, hits give low values): 0.99
- normalized growth (locus YEL003W, strain gim4, hits give low values): 0.991
- normalized growth (locus YEL037C, strain rad23, hits give low values): 0.979
- normalized growth (locus YEL061C, strain CIN8 (second series), hits give low values): 0.984
- normalized growth (locus YEL061C, strain CIN8, hits give low values): 0.986
- normalized growth (locus YER015W, strain faa2, hits give low values): 0.922 (active)
- normalized growth (locus YER016W, strain bim1, hits give low values): 0.991
- normalized growth (locus YER110C, hits give low values): 0.98
- normalized growth (locus YER111C, strain swi4, hits give low values): 1.02
- normalized growth (locus YER155C, strain BEM2 (second series), hits give low values): 1.06
- normalized growth (locus YER155C, strain BEM2, hits give low values): 0.994
- normalized growth (locus YER167W, strain BCK2, hits give low values): 0.984
- normalized growth (locus YFR010W, strain ubp6, hits give low values): 0.982
- normalized growth (locus YGL078C, strain dbp3, hits give low values): 0.996
- normalized growth (locus YGL086W, strain mad1, hits give low values): 0.992
- normalized growth (locus YGL167C, strain pmr1, hits give low values): 0.965
- normalized growth (locus YGL173C, strain kem1, hits give low values): 0.994
- normalized growth (locus YGL227W, strain vid30, hits give low values): 0.998
- normalized growth (locus YGL240W, strain doc1, hits give low values): 1.03
- normalized growth (locus YGL248W, strain PDE1, hits give low values): 1
- normalized growth (locus YGL253W, strain hxk2, hits give low values): 0.985
- normalized growth (locus YGR135W, strain pre9, hits give low values): 0.975
- normalized growth (locus YGR229C, strain SMI1, hits give low values): 0.991
- normalized growth (locus YGR252W, strain gcn5, hits give low values): 0.988
- normalized growth (locus YHR013C, strain ard1, hits give low values): 0.953
- normalized growth (locus YHR027C, strain rpn1, hits give low values): 0.973
- normalized growth (locus YHR030C, strain SLT2, hits give low values): 0.991 and 0.995
- normalized growth (locus YHR079C, strain IRE1 (second series), hits give low values): 0.98
- normalized growth (locus YHR079C, strain IRE1, hits give low values): 0.988
- normalized growth (locus YHR094C, strain hxt1, hits give low values): 0.976
- normalized growth (locus YHR129C, strain ARP1, hits give low values): 0.989
- normalized growth (locus YHR142W, strain chs7, hits give low values): 0.971
- normalized growth (locus YHR200W, strain rpn10, hits give low values): 0.964
- normalized growth (locus YIL066C, strain RNR3, hits give low values): 0.95
- normalized growth (locus YIL073C, strain SPO22, hits give low values): 0.958
- normalized growth (locus YIL125W, strain kgd1, hits give low values): 0.969
- normalized growth (locus YIR030C, strain dcg1, hits give low values): 0.975
- normalized growth (locus YJL092W, strain hpr5, hits give low values): 0.97
- normalized growth (locus YJL095W, strain BCK1 (second series), hits give low values): 0.98
- normalized growth (locus YJL095W, strain BCK1, hits give low values): 1.05 and 1.01
- normalized growth (locus YJL115W, strain asf1, hits give low values): 0.968
- normalized growth (locus YJL129C, strain trk1, hits give low values): 0.999
- normalized growth (locus YJL134W, strain LCB3, hits give low values): 0.98
- normalized growth (locus YJL154C, strain vps35, hits give low values): 0.984
- normalized growth (locus YJL164C, strain tpk1, hits give low values): 0.933
- normalized growth (locus YJL166W, strain qcr8, hits give low values): 1
- normalized growth (locus YJL168C, strain set2, hits give low values): 0.982
- normalized growth (locus YJL187C, strain SWE1 (second series), hits give low values): 1.01
- normalized growth (locus YJR043C, strain POL32, hits give low values): 0.964
